# Bioassay records as filed in PubChem BioAssay.
# An excerpt weighted towards active compounds, which were near 5.2% of everything screened.
# ALR H2O2 inh – inhibitors of human ALR sulfhydryl oxidase, primary screen, biochemical, H2O2 detection, HRP-luminol luminescence, single point; 3.8% of 290,000 active; inhibition, % (no concentration beside the values); AID 485317, 2010; FAD-linked sulfhydryl oxidase ALR (Homo sapiens), P55789; purified ALR, DTT oxidation;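 active = mean replicate inhibition above about 79%, with every replicate also reaching it, limit read from the data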
# NRP1-CendR mod – modulators of CendR peptide binding to NRP-1, primary screen, biochemical, fluorescence polarization, uHTS. FAM-RPARPAR peptide binding to NRP-1. AID 602438, 2012. 0.85% of 360,000 active. Neuropilin-1 (Homo sapiens), O14786. inhibition, % at 25 µM;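 active = inhibition or corrected inhibition above about 18%, plus a signal ratio from 0.5 to 1.5, limit read from the data, passing the limit was not always enough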
# Target sequence (O14786 whole entry, looked up): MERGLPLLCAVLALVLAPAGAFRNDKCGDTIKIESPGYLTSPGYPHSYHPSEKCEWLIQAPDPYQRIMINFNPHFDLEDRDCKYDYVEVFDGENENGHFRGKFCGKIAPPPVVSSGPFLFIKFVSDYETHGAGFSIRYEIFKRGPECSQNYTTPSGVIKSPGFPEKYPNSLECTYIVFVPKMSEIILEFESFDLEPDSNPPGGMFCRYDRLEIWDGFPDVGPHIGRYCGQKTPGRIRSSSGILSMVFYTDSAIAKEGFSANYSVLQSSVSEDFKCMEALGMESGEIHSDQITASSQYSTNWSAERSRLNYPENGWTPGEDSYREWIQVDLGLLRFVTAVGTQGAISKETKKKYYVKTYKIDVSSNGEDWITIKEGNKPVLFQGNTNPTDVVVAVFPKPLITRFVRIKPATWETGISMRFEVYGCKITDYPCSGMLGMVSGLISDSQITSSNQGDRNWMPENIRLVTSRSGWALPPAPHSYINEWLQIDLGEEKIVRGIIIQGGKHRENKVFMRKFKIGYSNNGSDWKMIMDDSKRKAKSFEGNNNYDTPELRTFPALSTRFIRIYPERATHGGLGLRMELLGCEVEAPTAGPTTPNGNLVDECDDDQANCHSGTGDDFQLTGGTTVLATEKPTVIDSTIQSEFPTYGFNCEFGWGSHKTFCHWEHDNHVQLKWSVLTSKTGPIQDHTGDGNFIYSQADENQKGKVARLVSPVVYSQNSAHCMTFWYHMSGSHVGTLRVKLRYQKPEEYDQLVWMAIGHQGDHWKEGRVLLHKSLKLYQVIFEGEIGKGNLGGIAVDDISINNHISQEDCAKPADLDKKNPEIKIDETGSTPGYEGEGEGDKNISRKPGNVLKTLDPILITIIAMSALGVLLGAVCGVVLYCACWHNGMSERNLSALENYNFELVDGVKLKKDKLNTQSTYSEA
# APOBEC3G inh – APOBEC3G DNA deaminase inhibitors, primary screen, biochemical, fluorescence, single-stranded DNA substrate, uHTS. recombinant A3G, ssDNA deamination FAM/TAMRA fluorescence. 0.28% of 330,000 active. AID 493012, 2011. DNA dC->dU-editing enzyme APOBEC-3G (Homo sapiens), Q9HC16. inhibition, % at 20 µM;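 active = inhibition of at least 40% at 20 µM, with no more than 30% in the related APOBEC3A deaminase screen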;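 also: plate controls were DMSO wells with A3G for no effect and wells lacking A3G enzyme for full effect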
# CR mimetic SO – reduction of superoxide in aged yeast, primary screen, HTS; S. cerevisiae aged cells, superoxide DHE fluorescence; stronger effect = lower value; superoxide response (% of plate mean), % at 10 µM; 0.18% of 330,000 active; AID 2690, 2010;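 active = superoxide response under a set limit, about three screen SD below normal, cut at about 65% in these data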;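 also: yeast aged for seven days with compound at 30 °C before DHE staining; 100% = average MFI of all compound-treated wells on the plate with controls excluded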
# PfM18AAP inh – PfM18AAP inhibitors, malaria aminopeptidase, primary screen, biochemical, QFRET, recombinant enzyme. M18 aspartyl aminopeptidase (Plasmodium falciparum 3D7). H-Glu-NHMec fluorogenic cleavage. inhibition, % at 7.35 µM. 1.2% of 290,000 active. AID 1822, 2009;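 active = inhibition above the campaign mean inhibition over all tested compounds plus 3 SD, cut at about 28% in these data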;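 also: 0% = plate median of test compound wells and 100% = 2 mM ZnCl2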
# A3A deaminase – APOBEC3A ssDNA deaminase inhibitors, primary screen, selectivity assay for APOBEC3G inhibitor project, biochemical, FAM/TAMRA oligo cleavage fluorescence; DNA dC->dU-editing enzyme APOBEC-3A (Homo sapiens), P31941; 0.41% of 330,000 active; inhibition, % at 20 µM; AID 493011, 2011; recombinant A3A, FAM/TAMRA ssDNA deamination fluorescence;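 active = at least 40% inhibition at 20 µM here, with at most 30% in a related deaminase screen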;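 also: plate controls were A3A with DMSO for no effect and wells lacking A3A enzyme for full effect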
# * marks the source's active call; other numbers are inactive results; nt = not tested or not shown.
SMILES,ALR H2O2 inh,NRP1-CendR mod,APOBEC3G inh,CR mimetic SO,PfM18AAP inh,A3A deaminase
Cc1ccc(OCC(=O)N/N=C/c2ccccc2)c([N+](=O)[O-])c1,nt,18.9*,nt,nt,1.8,nt
O=C(CCCn1cncn1)N1CCCC(Nc2ccc(F)cc2)C1 (stereo not drawn),98.2*,-0.7,-5.1,91.4,4.9,-2.6
Cc1ccc(CNC(=O)CN2C(=O)NC(C)(c3ccc(Cl)cc3)C2=O)cc1 (stereo not drawn),-10.4,-6.1,-4.3,99.1,1.9,-5.5
Cc1cc(C)cc(NC(=O)c2ccc(CN3CCc4ccccc4C3)cc2)c1,-3.6,1.5,-5.2,102.4,0.0,-1.9
Cc1ccc(C2NC(=S)N3C(c4ccc(C)cc4)NC(=S)N23)cc1 (stereo not drawn),nt,0.5,nt,nt,nt,nt
CNCc1ccccc1Sc1cc(O)ccc1O,81.8*,-11.0,6.9,105.8,13.8,0.4
O=C(NCC1COc2ccccc2O1)Nc1ccccc1F (stereo not drawn),nt,19.3*,-7.9,93.9,-8.0,-6.8
COc1cc(/C=C2\CCc3c2nc2ccccc2c3C(=O)O)cc(OC)c1OC,-4.8,9.0,59.9,104.9,12.4,77.4
C/C(=N\Nc1nc(C)cc(C)n1)c1ccc(N2CCOCC2)cc1,99.2*,16.1,-1.5,102.8,8.7,-1.3
COCCNc1nc(-c2cc(-c3ccccc3)on2)cc(C(C)C)n1,2.3,26.5*,-3.4,93.5,nt,-0.6
Cc1ccc(NC(=O)C(C)N=C2NS(=O)(=O)c3ccccc32)cc1F (stereo not drawn),-2.9,21.0*,-8.2,98.8,-6.8,-1.3
COc1ccc(OC)c(-n2c(-c3ccccc3)n[nH]c2=S)c1,20.7,9.2,22.5,101.2,16.2,-3.1
O=C(NC1(Cc2ccc(O)cc2)CCCCC1)c1ccccc1,nt,-13.5,-11.4,101.8,2.6,-5.6
CS(=O)(=O)N1CCN=C1SCc1ccc([N+](=O)[O-])cc1,98.6*,10.2,-6.3,102.8,1.8,-3.8
O=C1CNC(=O)/C(=C/c2cccs2)N1,21.3,-1.5,-2.3,103.9,6.8,2.8
CCCn1c(SCC(=O)Nc2cccc(F)c2)nc(O)cc1=O,99.4*,-13.5,-13.6,122.6,nt,-4.5
O=C(CSc1nnnn1C1CC1)N1CCN(c2ccc(O)cc2)CC1,99.0*,11.1,8.5,97.3,nt,7.6
COc1ccc(Cl)cc1NS(=O)(=O)c1cc(Br)cnc1N,3.1,-2.9,-1.4,103.4,4.5,0.4
Cc1ccc(C(=O)NCC(=O)OCC(=O)c2cc(C)n(Cc3ccco3)c2C)cc1,3.1,33.2*,-4.0,93.9,-15.5,5.3
Cn1c(CC(=O)Nc2ccc(Cl)c(Cl)c2)nnc1SCC(=O)N1CCN(c2ccccc2)CC1,-5.2,-12.6,-5.6,103.9,-2.3,-4.3
COc1ccccc1CNC(=O)c1cc(C)nn1-c1ccccc1,-1.4,-4.7,1.7,43.6*,1.8,2.0
Cc1ccccc1-c1nc(CS(=O)(=O)CC(=O)NCc2ccccc2)c(C)o1,-5.8,1.1,-6.4,104.5,-3.0,-5.0
O=C(CSc1nc(O)c(-c2ccccc2)c(=O)[nH]1)N1CCOCC1,24.8,-6.3,-6.0,88.3,-2.6,-1.6
O=C(O)c1ccc(/C=C2\SC(=S)N(Nc3ccccc3)C2=O)cc1,60.6,-16.9,-4.1,99.4,11.7,-5.3
Cc1cc(C(=O)COC(=O)CNC(=O)c2ccc(Cl)c(Cl)c2)c(C)n1Cc1ccco1,2.1,-2.1,-5.8,99.2,-1.2,-3.9
SMILES,ALR H2O2 inh,NRP1-CendR mod,APOBEC3G inh,CR mimetic SO,PfM18AAP inh,A3A deaminase
Cc1cc(N2CCOCC2)c2c(N)cc(C)c(C)c2n1,-1.7,22.4*,-7.9,109.5,4.8,-2.0
Cc1ccc(Nc2cc(C)c3ccc(O)cc3n2)cc1C,87.5*,-2.9,-3.0,108.6,3.4,1.7
Cc1ccc2nc(NC(=O)c3ccc4ncsc4c3)sc2c1,-14.8,-2.2,-9.1,114.6,1.8,-6.0
CCOP(=O)(Cc1ccc(C(C)(C)CC(C)=O)o1)OCC,9.8,-21.1,-1.4,110.8,-4.6,0.8
CNC(=O)CC1C(=O)N(c2ccc(Cl)cc2)C(=S)N1NC(=O)c1cccc(F)c1 (stereo not drawn),69.3,-2.6,-6.5,116.3,17.7,-3.0
CN(CC(=O)Nc1ccccc1C(F)(F)F)C(=O)CSc1nnc(N)s1,2.7,0.8,14.3,115.8,nt,4.6
O=C(NCCc1ccc(O)cc1)c1ccc(Cl)cc1,79.2*,24.1*,-0.6,97.0,4.6,1.0
O=C(Nc1ccccc1)c1sc(Cl)nc1-c1ccccc1,94.2*,-2.7,-4.8,105.3,1.0,0.1
COc1ccccc1NC(=O)Oc1ccc(C(C)=O)cc1,-1.6,12.8,-0.6,96.6,-1.2,0.8
Cc1cc(Cl)ccc1OCCCC(=O)Nc1ccc(S(=O)(=O)Nc2ncccn2)cc1,nt,-9.9,-3.4,109.0,1.6,-4.4
Cc1cc(C)cc(N(C(=O)CNC(=O)c2ccco2)C(C(=O)NC2CCCCC2)c2ccncc2)c1 (stereo not drawn),-3.8,21.5*,-12.2,97.9,-1.5,-3.7
CCOCCCNCC(=O)Nc1ccccc1N1CCOCC1,97.0*,6.3,-1.1,78.5,-2.0,2.2
C=CCn1c(CCNC(=O)c2cccs2)nnc1SCC(=O)c1ccc(Cl)cc1,nt,1.2,-0.8,83.2,6.7,1.2
Cc1cc(C)nc(SCC(=O)OCC(=O)N(C)c2c(N)n(Cc3ccccc3)c(=O)[nH]c2=O)n1,-2.5,10.2,-2.7,102.9,-1.5,-0.7
Cc1c(N=C2NN=C(c3ccc(Cl)cc3)CS2)c(=O)n(-c2ccccc2)n1C,97.4*,-3.9,18.4,114.7,5.2,-4.2
O=[N+]([O-])c1ccc2c(OCc3nnc(-c4ccccc4Br)o3)ncnc2c1,nt,0.2,4.3,102.6,3.5,4.9
CCOC(=O)N1CCN(C(=O)C(CC(C)C)NS(=O)(=O)c2ccc(C)cc2)CC1 (stereo not drawn),nt,22.1*,-8.7,83.7,nt,-4.1
Cc1cnc(=O)[nH]c1SCC(=O)c1ccc(F)cc1,98.8*,16.5,19.4,85.7,27.7,-5.6
CCOC(=O)CSc1nnc(NCC(=O)OC)c(=O)[nH]1,100.1*,0.3,-3.9,98.4,-80.2,1.5
O=C(NCCCC(=O)N1CCOCC1)c1cccnc1,-11.4,2.7,-9.1,97.1,-5.2,-1.5
O=c1c2ccccc2nc2n1C(CSc1ccccc1)CS2 (stereo not drawn),-9.0,20.2,-5.5,99.5,-11.9,1.7
